Screening data (PubChem BioAssay)
The full list was thinned out, with hits kept by preference.
APE1 inh = inhibitors of human APE1 endonuclease; AID 2517; Potency, µM (highest dose often 65.8 µM), for inactives: at the highest dose activity change, negative = inhibition, most hits filed as inhibitors; P27695; 0.35% of 350,000 active; recombinant APE1, TAMRA/BHQ-2 abasic DNA cleavage fluorescence;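 further: plate controls were vehicle for no effect and reference inhibitor for full effect; nearly all actives have a fitted effect of over 55% in size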
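Compound pre-exposure to 0.75 nM APE1, 15 min at ambient temperature. Reaction initiated with 50 nM TAMRA/BHQ-2 THF substrate, read immediately in kinetic mode, 525 nm excitation, 598 nm emission.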
BLM helicase inh = Bloom syndrome helicase (human) inhibition; P54132; 0.2% of 350,000 active; recombinant BLM DNA unwinding, fluorescence dequenching; Potency, µM (titrated, usually from 56.1 µM), inactives show top-dose activity change, negative = inhibition, hits mostly inhibitors;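 further: plate controls were vehicle for no effect and no enzyme for full effect; nearly all actives have a fitted effect of over 35% in size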
Target sequence (P54132 whole entry, looked up): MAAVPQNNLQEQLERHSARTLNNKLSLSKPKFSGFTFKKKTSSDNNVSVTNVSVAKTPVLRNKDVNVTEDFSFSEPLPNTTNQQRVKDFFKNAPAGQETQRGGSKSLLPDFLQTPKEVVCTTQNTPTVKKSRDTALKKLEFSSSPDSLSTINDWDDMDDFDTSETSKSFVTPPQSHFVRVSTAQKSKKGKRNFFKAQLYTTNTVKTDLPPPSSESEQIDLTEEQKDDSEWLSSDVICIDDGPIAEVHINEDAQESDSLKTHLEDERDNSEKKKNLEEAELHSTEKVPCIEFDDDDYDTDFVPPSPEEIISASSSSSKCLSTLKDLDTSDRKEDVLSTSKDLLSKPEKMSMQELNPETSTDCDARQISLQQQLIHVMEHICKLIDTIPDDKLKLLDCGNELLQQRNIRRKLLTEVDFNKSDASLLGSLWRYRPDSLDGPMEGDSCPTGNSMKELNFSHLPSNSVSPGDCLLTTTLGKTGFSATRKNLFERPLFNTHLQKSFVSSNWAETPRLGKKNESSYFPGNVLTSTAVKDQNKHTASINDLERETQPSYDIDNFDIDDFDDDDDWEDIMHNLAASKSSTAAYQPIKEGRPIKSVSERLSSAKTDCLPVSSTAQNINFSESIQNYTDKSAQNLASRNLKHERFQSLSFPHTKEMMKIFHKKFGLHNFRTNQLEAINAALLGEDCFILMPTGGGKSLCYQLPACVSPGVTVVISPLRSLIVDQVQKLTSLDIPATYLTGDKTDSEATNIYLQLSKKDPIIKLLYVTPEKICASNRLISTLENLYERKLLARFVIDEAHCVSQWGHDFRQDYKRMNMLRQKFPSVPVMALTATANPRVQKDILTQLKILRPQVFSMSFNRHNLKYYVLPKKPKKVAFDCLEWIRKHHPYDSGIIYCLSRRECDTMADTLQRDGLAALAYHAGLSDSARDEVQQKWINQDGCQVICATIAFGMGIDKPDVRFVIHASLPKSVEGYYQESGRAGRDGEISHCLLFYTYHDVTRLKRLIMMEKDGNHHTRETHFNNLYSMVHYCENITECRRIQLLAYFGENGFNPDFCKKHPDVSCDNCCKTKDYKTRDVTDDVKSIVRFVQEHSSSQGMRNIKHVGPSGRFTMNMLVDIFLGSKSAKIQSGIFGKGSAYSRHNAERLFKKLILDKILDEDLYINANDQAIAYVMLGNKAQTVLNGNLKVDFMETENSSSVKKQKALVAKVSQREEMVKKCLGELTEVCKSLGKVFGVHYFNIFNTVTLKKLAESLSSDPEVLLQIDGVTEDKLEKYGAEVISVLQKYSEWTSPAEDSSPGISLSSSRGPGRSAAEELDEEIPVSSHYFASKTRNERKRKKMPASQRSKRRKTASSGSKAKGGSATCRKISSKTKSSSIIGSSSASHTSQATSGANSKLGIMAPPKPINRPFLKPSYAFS
TDP1 inh = inhibitors of human tyrosyl-DNA phosphodiesterase TDP1 | Potency, µM (top dose mostly 130 µM), inactives show top-dose activity change, negative = inhibition, usual class: inhibitors | Q9NUW8 | recombinant TDP1, AlphaScreen DNA substrate cleavage | 0.28% of 350,000 active; further: nearly all actives have a fitted effect of over 40% in size
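AlphaScreen read-out: signal falls as enzyme removes the 3' tyrosine-FITC from a 5'-biotinylated DNA oligo (15 nM, 5 min, RT). Enzyme was E. coli-made recombinant Tdp1 at 1 nM, exposed to compound for 15 min beforehand; beads 10 ug/ml, 10 min.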
RECQ1 inh = inhibitors of human RECQ1 DNA helicase | P46063 | RECQ1 DNA unwinding, red fluorescence kinetic read | Potency, µM (titrated, usually from 57.3 µM), for the others: at the top dose activity, negative = inhibition, hits mostly inhibitors | 0.54% of 240,000 active | AID 2549;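 further: plate controls were vehicle for no effect and no enzyme for full effect; nearly all actives have a fitted effect of over 30% in size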
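50 nM RECQ1T1 preincubated 15 min with compound in Tris pH 8.0 buffer with MgCl2, DTT, Tween-20 and 2.5 ug/ml poly(dI-dC); started with 200 nM TAMRA/BHQ-2 forked duplex and 2 mM ATP. Unwinding read as fluorescence (525/598 nm), two reads 2 h apart.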
L3MBTL1 inh = inhibitors of human L3MBTL1; Q9Y468; AlphaScreen L3MBTL1–H3K9me1 peptide binding; Potency, µM (series often up to 57.1 µM), without a hit: at the highest dose activity, negative = inhibition, hits mostly inhibitors; 0.66% of 230,000 active; further: nearly all actives have a fitted effect of over 60% in size
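Displacement of a biotinylated histone H3(1-15) peptide monomethylated at Lys9 (75 nM) from L3MBTL1 (50 nM) was measured by AlphaScreen after a 30 min room-temperature compound incubation; cefsulodin titration served as intraplate control.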
JMJD2E inh = JMJD2E (human) inhibition; B2RXH2; JMJD2E catalytic domain, FDH-coupled NADH fluorescence (FDH is formaldehyde dehydrogenase); Potency, µM (highest dose often 57.1 µM), without a hit: top-dose activity change, negative = inhibition, actives largely listed as inhibitors; 1.6% of 230,000 active; active means well fitted inhibition curve with a large enough effect, not every such curve was filed as active; inconclusive means small, poorly fitted or top-dose-only effect, or another doubt; inactive means no such curve, though single readings can be large or run the other way;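 further: 0% = wells with enzyme and -100% = buffer wells without enzyme; nearly all actives have a fitted effect of over 50% in size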
* = called active by the depositor; i = inactive; ? = inconclusive; / = not tested or not shown; ! = not confirmed by another sample; [ ] = remark or other dose. Unless noted, the call rests on the fitted dose curve; in most records, active means well fitted curve in the direction sought with a large enough effect; inconclusive means small, poorly fitted or top-dose-only effect, or another doubt; inactive means no such curve, though single readings can be large; an effect the other way counts as inactive or inconclusive. Unless noted, on the % scale 0 is the no-effect control and ±100 the full control effect; potency means the concentration at half of the fitted maximal effect.

SMILES	APE1 inh	BLM helicase inh	TDP1 inh	RECQ1 inh	L3MBTL1 inh	JMJD2E inh
Cc1ccc(/C=N/N2C(=S)SC(C)(C)C2N(O)C(=O)Nc2ccc([N+](=O)[O-])cc2)cc1 (stereo not given)	10%	-8%	7%	32µM*	-5%	-4%
CC1(OC(=O)CCc2ccccc2)C(=O)C=C2C=C(c3ccc(C#N)cc3)N(C3CCCCC3)C=C2C1=O (stereo not given)	-4%[12.4 µM]	-5%[12.4 µM]	6%[21 µM]	-2%[11.5 µM]	/	28µM*!
COc1cccc(N=Nc2c(=O)[nH]n3c(=O)c4c([nH]c23)CCC4)c1	?	-22%	?	-16%	?	6%
C[C@H]1C(c2cccc(Cl)c2)=NN(c2ccccc2)[C@@H]1CO	18%	-10%[75.6 µM]	40µM*	i	/	/
CN(Cc1ccccc1)C(=O)Cn1c(=O)c2cccn2c2ccc(F)cc21	/	-6%	0%	/	/	/
CN(C)c1ccc(N/C=C/C(=O)C(C)(C)C)cc1	-1%	-7%	9%	-20%	/	7.1µM*
FC(F)(F)c1nc(=S)c2ccccc2[nH]1	-4%	-3%	7%	-1%	/	10µM*
CC(C)CN1CCC2(CC1)CCN(S(=O)(=O)c1ccccc1)CC2	5%	4%	/	-4%	/	/
O=c1[nH]c(/C=C/c2ccccc2F)nc2ccccc12	-10%	-12%	45µM*	/	4%	/
CCOc1cc(C=O)cc(N=Nc2cccc([N+](=O)[O-])c2)c1O	4%	-7%	8%	/	-15%	/
Fc1ccc2c(c1)-c1c(cnc3cc(-c4ccc(Cl)cc4)nn13)CO2	/	-6%	3%	/	/	/
COc1ccccc1C(=O)Nc1nnc(-c2ccco2)s1	?	0%	50µM*	-13%	/	?
COc1cc(F)c(S(=O)(=O)N2CCN(S(=O)(=O)c3ccc(N)cc3)CC2)c(F)c1	/	/	1%	/	/	/
CC1=NN(c2ccc(C)cc2)C(=O)/C1=C/c1ccc(-c2cc([N+](=O)[O-])ccc2O)o1	-22%	-21%	/	/	32µM*	/
C=C1CC2C3C=C(C)C4=CC(=O)CCC4(C)C3CCC2(C)[C@@]1(OC(C)=O)C(C)=O (stereo not given in full)	/	-10%	0%	/	/	/
O=c1c(-c2cccc([N+](=O)[O-])c2)[n+]([O-])c2ccccc2n1O	-10%	-2%	/	-13%	/	22µM*
COc1cc2c(cc1OC)C(/C=C/c1ccc(OC)c(OC)c1OC)=NCC2	-2%	2%	15%	-5%	/	?
COc1ccc(N=Nc2nc(-c3ccccc3)c(-c3ccccc3)[nH]2)cc1	-5%	-9%	12%	-22%	16µM*	-8%
CCN1C(=O)/C(=C\N(C(C)=O)c2ccccc2)OC1=S	1%	0%	-2%	3%	-24%	-2%
Cc1cccc(-n2c(-c3ccncc3)n[nH]c2=S)c1C	20%	0%	18µM*	i	4%	7%
CC(C(=O)NC1C(=O)N2C(C(=O)O)=C(CSc3nnnn3C)CSC12)n1cc(Cl)cn1 (stereo not given)	1%	2%	?	-4%	/	-21%
Cn1c(CNC(=O)CCNC(=O)c2cccc(Cl)c2)cc(=O)n(C)c1=O	53%	0%	5%	/	/	/
Cc1ccccc1NC(=S)Nc1cccc2cnccc12	?	-26%	-5%	-3%	-19%	-15%
COC(=O)c1cccc(-n2c(C)cc(C=O)c2C)c1	2%	4%	5%	i	-5%	-3%
O=C(O)c1ccc(CN2C(=O)c3cccc4c([N+](=O)[O-])ccc(c34)C2=O)cc1	-19%	-3%	/	/	/	/
SMILES	APE1 inh	BLM helicase inh	TDP1 inh	RECQ1 inh	L3MBTL1 inh	JMJD2E inh
CCOC(=O)c1[nH]c(C)c(C(=O)NC(CC)Cc2ccccc2)c1C (stereo not given)	/	-4%	6%	/	/	/
Cc1ccc(C(C)C)c(OCc2ccc(C(=O)N/N=C/c3ccc(O)c(O)c3)cc2)c1	-1%	-13%	0%	3%	?	5%
O=C(CNC1CCCC1)Nc1ccc(N2CCCCCC2)cc1	-3%	0%	11%	-1%	-24%	8.9µM*
CC(=O)c1c(C)c(C)c2n1CCn1c(C)ccc1-2	-4%	-12%	6%	-4%	/	22µM*
C#CCOCCOCCOCCNc1nc(N2CCN(C(=O)[C@H](Cc3cc4ccccc4[nH]3)n3cc([C@@H](N)CC(C)C)nn3)CC2)nc(N2CCN(C(=O)[C@H](Cc3cc4ccccc4[nH]3)n3cc([C@@H](N)CC(C)C)nn3)CC2)n1	4%	22µM*	10%	?	?	?
O=c1[nH]c2ccc(NCc3ccccc3F)cc2[nH]1	/	-2%	2%	/	/	/
Nc1ccn([C@@H]2O[C@H](CO)[C@@H](O)[C@H]2O)c(=O)n1	15%	2%	10%[56.1 µM]	i	/	8%
CCOc1cc(/C=C2\SC(=S)N(C(C(=O)O)c3ccccc3)C2=O)ccc1O (stereo not given)	12%	?	-3%	7%	-12%	1%
CCN1C(=O)/C(=C2\SC(=S)N(NC(=O)c3ccccc3O)C2=O)c2ccccc21	-1%	0%	/	-6%	?	25µM*
CCOc1ccc(C2C(C(=O)Nc3ccccc3)=C(C)N=c3s/c(=C/c4cccc(OCC(=O)O)c4)c(=O)n32)cc1 (stereo not given)	2%	?	0%	23%	35µM*	1%
Oc1ccc2ccccc2c1/C=N/Nc1ccccc1	-2%	-7%	8%	-5%	?	7.9µM*
O=C(O)CC(C(=O)O)N1C(=O)/C(=C/c2ccc(-c3nc4ccccc4s3)o2)SC1=S (stereo not given)	3%	36%	/	?	4.5µM*	2.8µM*
COCCN(Cc1cc2cc3c(cc2nc1Cl)OCO3)C(=O)c1ccc(C)cc1	9%	-15%	-3%	23%	28µM*	-1%
C=C1C=C(C(F)F)n2ncc(C(=O)NCCc3ccc(OC)c(OC)c3)c2N1	23%	/	/	/	/	/
Cc1nc(N=Nc2cc([N+](=O)[O-])ccc2Cl)c(COP(=O)(O)O)c(C=O)c1O	35µM*	0%	6%	28µM*	/	/
CC1(C)CN(c2ccc(Br)cc2Br)C1=O	1%	1%	3%	i	12%	-2%
c1nc(NCc2ccoc2)c2cc(-c3ccc4c(c3)OCO4)ccc2n1	/	/	4%	/	/	/
NS(=O)(=O)c1cccc2c1c([N+](=O)[O-])cc1[nH]c(=O)c(=O)[nH]c12	1.6µM*	-5%	/	1.4µM*!	/	-27%
C=CCc1cccc2cc(C(=O)Nc3ccc(F)cc3)c(=O)oc12	18%	-2%	3%	-3%	-2%	6%
O=C(OCc1cc(=O)n2ccsc2n1)c1ccccc1NCCO	-13%	/	45µM*	/	?	/
CC1(OC(=O)CCc2ccccc2)C(=O)C=C2C=C3CCCN3C=C2C1=O (stereo not given)	?	?	4.5µM*!	?	/	18µM*
C/C(=N\NC(=O)CSCc1ccc([N+](=O)[O-])cc1)c1ccccc1O	0%	-1%	0%	-4%	-2%	25µM*
CCCn1c(SCc2nc(-c3cc(OC)ccc3OC)no2)nnc1-c1ccc(Cl)cc1	/	-2%	5%	/	/	/
CCO[C@H]1OC(C(=O)N2CCN(Cc3ccc4c(c3)OCO4)CC2)=C[C@@H](c2cn(C(C)=O)c3ccccc23)[C@@H]1CCCO	10%	-4%	4%	35µM*	-14%	1%
Cc1ccccc1N=Cc1cccc(O)c1O	?	-11%	8%	?	2.5µM*	11µM*
